MLLE-PAM2 inh: inhibitors of microRNA-mediated deadenylation, human PABP1 MLLE binding | inhibition, % at 20 µM | GST-MLLE / FITC-PAM2 fluorescence polarization | P11940 | actives 0.36% (n = 360,000); in the data active = inhibition above about 35%, passing the limit was not always enough;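 note: plate controls were DMSO wells with GST-MLLE for no effect and wells lacking GST-MLLE protein for full effect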
PABP FP inh: blocks human PABP binding to poly(A) RNA. P11940. fluorescence polarization. calls only at 35 µM. actives 1% (n = 290,000). AID 2014;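 note: calls also rest on retests at 20 µM and on dose response follow-up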
PHOSPHO1 block: inhibitors of human PHOSPHO1 phosphatase. recombinant PHOSPHO1, absorbance phosphatase assay. inhibition, % at 13.3 µM. actives 1.1% (n = 290,000); in the data active = inhibition above about 60%
eIF4H inh: inhibitors of RNA binding by human eIF4H; AID 2012; Q15056; eIF4H fluorescence polarization binding assay; actives 0.94% (n = 290,000); inhibition, % at 35 µM;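 note: calls also rest on retests at 20 µM and on dose response follow-up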
APOBEC3A inh: inhibitors of human APOBEC3A DNA deaminase; recombinant A3A, FAM/TAMRA ssDNA deamination fluorescence; actives 0.41% (n = 330,000); inhibition, % at 20 µM;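 active = at least 40% inhibition at 20 µM here, with at most 30% in a related deaminase screen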;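 note: plate controls were A3A with DMSO for no effect and wells lacking A3A enzyme for full effect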
Target sequence (P31941 whole entry, looked up): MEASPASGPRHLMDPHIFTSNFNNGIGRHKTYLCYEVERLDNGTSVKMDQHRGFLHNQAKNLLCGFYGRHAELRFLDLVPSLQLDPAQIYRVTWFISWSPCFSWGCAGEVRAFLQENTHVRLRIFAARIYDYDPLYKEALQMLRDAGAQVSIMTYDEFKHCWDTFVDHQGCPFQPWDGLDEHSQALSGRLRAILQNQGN
APOBEC3G inh: inhibitors of human APOBEC3G DNA deaminase; actives 0.28% (n = 330,000); inhibition, % at 20 µM; recombinant A3G, ssDNA deamination FAM/TAMRA fluorescence; Q9HC16;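 active = inhibition of at least 40% at 20 µM, with no more than 30% in the related APOBEC3A deaminase screen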;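 note: plate controls were DMSO wells with A3G for no effect and wells lacking A3G enzyme for full effect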
* hit, by the source's call; i = inactive; ? = inconclusive; . = no result shown; + = active, no number. In the library only some 2.6% were active in any assay of this set; here they are far more common. Unless noted, the rule behind the calls is not given here.

SMILES	MLLE-PAM2 inh	PABP FP inh	PHOSPHO1 block	eIF4H inh	APOBEC3A inh	APOBEC3G inh
CCc1nc2ccccc2c(C(=O)OCC(=O)N(CC(C)C)c2c(N)n(Cc3ccccc3)c(=O)[nH]c2=O)c1C	0	.	.	.	-2	4
CC1(C)Cc2c(sc(NC(=O)c3ccco3)c2C#N)C(C)(C)N1	.	+	-34	61*	-5	-3
COc1ccc(CCOC(=O)c2cccc(NC(C)=O)c2)cc1	2	i	29	-16	0	-9
CCCCCCCc1c(C)nc(N2CCOCC2)[nH]c1=O	-9	i	3	-1	0	-3
COc1ccc(-c2nn(-c3ccccc3)cc2C2CC(c3cccs3)=NN2C(=O)CCC(=O)O)cc1 (stereo unspecified)	1	i	8	-8	3	2
COc1ccccc1/C=C/C=N/n1c(-c2n[nH]c3c2CCC3)n[nH]c1=S	-37	i	23	6	-8	22
Cc1ccc(S(=O)(=O)/C(C#N)=C/c2c(N3CC(C)OC(C)C3)nc3c(C)cccn3c2=O)cc1 (stereo unspecified)	1	+	-7	46*	-2	-4
COc1ccc2cc(C(=O)N3CCN(c4ccc(F)cc4)CC3)[nH]c2c1	12	i	14	-4	-2	-3
Cc1cc(C)c2c(=O)n3c(nc2c1)C(Cc1ccccc1)NC(=O)c1cc2ccccc2cc1-3 (stereo unspecified)	2	.	.	.	.	.
Cc1cccc(NC(c2ccc(O)cc2)c2ccc3ccc(C)nc3c2O)n1 (stereo unspecified)	25	i	63*	9	-3	1
CCc1ccccc1NC(=O)CCS(=O)(=O)c1ccc(OC)cc1	16	i	-3	54*	15	12
Cc1ccc(CSC2=Nc3ccccc3C3=NC(CC(=O)NCc4ccco4)C(=O)N23)cc1 (stereo unspecified)	-8	+	2	51*	-3	-4
Cc1ccc2nc(SCC(=O)c3cc(C)n(C)c3C)[nH]c2c1	-63	i	71*	3	-5	-7
O=C(NNC(=O)c1ccccc1Br)c1ccc2nc[nH]c2c1	0	+	32	84*	12	8
CCNC(=S)NNC(=O)c1cc(-c2cccc(C)c2)nc2ccccc12	26	i	72*	3	-11	-10
OCc1ccccc1N=c1ssnc1Cl	.	i	91*	-8	-1	1
CCn1c(-c2ccc3[nH]c(C)c(C)c3c2)n[nH]c1=S	-4	i	94*	-7	-3	30
NS(=O)(=O)c1ccc(NC(=O)c2cc(-c3cc(Cl)ccc3O)n[nH]2)cc1	-14	i	34	3	2	0
CCOc1ccc(CN2CCNC(=O)C2CC(=O)NCc2csc(C)n2)cc1 (stereo unspecified)	8	i	2	8	-4	-1
CCCNC(=O)NCCc1c(C)[nH]c2ccccc12	53*	i	6	-2	-2	-3
O=C(/C=C/c1ccco1)Nc1ccccc1N1CCCC1	17	i	25	62	2	-1
C[c-]1[c-](C)[c-](C)[c-](C)[c-]1C.[Fe].c1cc2nccc(N3CCCC3)[c-]2c1 (stereo unspecified)	64*	+	11	104*	99	83
CC1(C)Cc2c(sc3[nH]c(=S)n(Cc4ccco4)c(=O)c23)CO1	9	i	1	31	-2	-3
C=CC1=C2C=C(C3CC3)N(CCCN(CC)CC)C=C2C(=O)C(C)(OC(=O)c2ccco2)C1=O (stereo unspecified)	27	.	.	.	2	4
COc1ccccc1N1CCN(C(=O)CSc2ncccc2-c2nc3ccccc3[nH]2)CC1	-48	i	98*	7	1	-2
SMILES	MLLE-PAM2 inh	PABP FP inh	PHOSPHO1 block	eIF4H inh	APOBEC3A inh	APOBEC3G inh
Cc1cccc(C)c1NC(=O)/C(C#N)=C/c1ccc(-c2ccc(C(=O)O)cc2)o1	13	i	22	7	5	-5
C=CCn1c(NC(=O)c2ccc(Br)o2)c(S(=O)(=O)c2ccccc2)c2nc3ccccc3nc21	-43	+	15	?	3	1
Nn1c(=O)c2ccccc2n2c(SCc3ccc(C(F)(F)F)cc3)nnc12	-47	i	90*	-8	2	0
CCOc1ccc(N(C)S(=O)(=O)c2c[nH]c(C(=O)OC)c2)cc1	6	i	65*	2	-3	-8
Cc1cc2cc(CNS(=O)(=O)c3ccc4ccccc4c3)ccc2n1C	43*	i	-2	29	5	12
Clc1nssc1=Nc1ccc(Br)cc1	9	i	80*	3	.	.
COc1cc(C#N)ccc1OCC(=O)NCc1cccs1	9	i	36	1.9*	-2	-4
CCCN(C(=O)c1cc2c(s1)CCC2)c1c(N)n(Cc2ccccc2)c(=O)[nH]c1=O	-5	+	15	96*	34	20
OCCNCCSc1nc(C2CCCCC2)n(-c2ccccc2Cl)n1	1	i	15	4.8*	4	-6
O=C(CC1C(=O)NCCN1Cc1ccc(F)cc1)NC1CCCCCCC1 (stereo unspecified)	-8	i	65*	27	0	0
CC(C)CCNC(=O)CN(Cc1ccccc1Cl)C(=O)CCC(=O)Nc1ccccn1	2	i	-41	-3	1	-2
Cc1c2ccccc2c(C)c2c1ccc1ccccc12	-10	.	.	.	1	-3
COc1cccc(C(=O)NCc2ccc3[nH]c(C)cc3c2)c1	38*	i	11	6	0	-7
CCOc1ccc(NC(=O)CCC(=O)NNC(=O)Nc2cccc(Cl)c2)cc1	-3	i	41	1	-2	-4
CN(C)c1ccc(NC(=O)c2sc(SCC(=O)Nc3nccs3)nc2N)cc1	17	i	67*	2	-3	-1
CCOc1ccc(-n2ccc(=O)c(C(=O)Nc3ccc(S(=O)(=O)Nc4nccs4)cc3)n2)cc1	9	i	45	34	0	8
Cc1nc([N+](=O)[O-])c(C(=O)OCc2ccccc2C#N)n1C	-6	+	12	+	1	0
C=CCN(CC=C)C(=O)Nc1cc(OC)ccc1OC	20	i	45	2	.	.
CCc1cccc(NS(=O)(=O)c2c(C)nc3sc(CC)nn3c2=O)c1	-1	i	25	-7	-3	-10
O=C(OC1CCOC1=O)C1CCN(S(=O)(=O)c2ccc(Cl)c(C(F)(F)F)c2)CC1 (stereo unspecified)	-3	.	.	.	0	-7
CC1(C)CC(=Cc2cc(O)ccc2[N+](=O)[O-])C(=O)c2ccccc21	-7	.	.	.	.	.
O=C(Cc1ccc(Br)cc1)NCc1ccccc1	-3	i	55	-4	4	-1
O=C(N/N=C/C=C\c1ccco1)c1ccccn1	4	+	6	75*	7	1
O=C(Nc1ccccc1)c1ccc(=O)n(Cc2ccc(F)c(F)c2)c1	-14	i	65*	1	-1	-1
CN1CC(C(=O)Nc2ccc(F)c(Cl)c2)CC1=O (stereo unspecified)	-12	i	8	-3	-8	-8
Cc1cccc(-n2c(SCC(N)=O)nnc2-c2ccco2)c1	-10	i	29	-2	-7	-7
Cc1ccc(S(=O)(=O)N(C)C)cc1NC(=S)NNC(=O)C1CC1	-28	i	-8	-2	1	-6
